Assay results: PubChem BioAssay (Tox21)
A number with no mark means an inactive call. Inconclusive results are not listed. Where a call stands in place of a potency, no number is given. The source made the active and inactive calls. Calls follow the shape of the dose curve; as a rule, active = well fitted curve in the direction sought with a large enough effect in the repeat runs; inconclusive = weak or mixed curves; inactive = no such curve, though single readings can be large; an effect the other way counts as inactive or inconclusive.

Legend:
[1] = A CellTox Green Cytotoxicity Assay to monitor cytotoxicity in HEK293 cells - 32 hour (AID 1224881); also: nearly all actives have a fitted effect of over 40% in size
Outline: (§1)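 Dead-cell fluorescence measured kinetically: asymmetric cyanine dye, HEK293, 600 cells/well, 5 h settle, 23 nL cpd/DMSO, 37 C, reads 0–40 h every 8 h.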

[2] = A CellTox Green Cytotoxicity Assay to monitor cytotoxicity in HepG2 cells - 0 hour (AID 1224882); also: nearly all actives have a fitted effect of over 35% in size; also: potency is read from the fitted curve at half-maximal effect
Outline: (§2)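 First, HepG2 cells (600/well) mixed with reagent were plated; second, after 5 h at 37 C they received compounds via pintool; third, fluorescence was measured at 0 h through 40 h at 8 h intervals.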

[3] = A CellTox Green Cytotoxicity Assay to monitor cytotoxicity in HepG2 cells - 32 hour (AID 1224883); also: nearly all actives have a fitted effect of over 50% in size
Outline: as §2

[4] = A CellTox Green Cytotoxicity Assay to monitor cytotoxicity in HEK293 cells - 8 hour (AID 1224884); also: nearly all actives have a fitted effect of over 35% in size
Outline: as §1

[5] = qHTS RealTime-Glo MT Cell Viability Assay in HepG2 cells - 16 hour (AID 1224885); also: nearly all actives have a fitted effect of over 50% in size
Outline: (§3)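 Viability was tracked continuously by NanoLuc luminescence from prosubstrate reduced by living HepG2 cells, at successive time points over 40 h of compound exposure. Cells with reagent were preincubated 5 h at 37 °C before compound addition.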

[6] = qHTS RealTime-Glo MT Cell Viability Assay in HEK293 cells - 24 hour (AID 1224886); also: top concentration of the series differs between compounds; nearly all actives have a fitted effect of over 50% in size
Outline: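 Viability tracked continuously by luminescence as live cells reduce a prosubstrate for NanoLuc; HEK293 cells preincubated 5 h, compound-treated at 37 C, and read at 0, 8, 16, 24, 32 and 40 h.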

[7] = qHTS RealTime-Glo MT Cell Viability Assay in HEK293 cells - 8 hour (AID 1224887); also: top concentration of the series differs between compounds; nearly all actives have a fitted effect of over 50% in size
Outline: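 600 HEK293 cells per well, dispensed already mixed with RealTime-Glo MT reagents. Compound dosing came 5 h later. The same wells were read for luminescence at 0, 8, 16, 24, 32 and 40 h of exposure at 37 C.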

[8] = A CellTox Green Cytotoxicity Assay to monitor cytotoxicity in HEK293 cells - 16 hour (AID 1224888); also: nearly all actives have a fitted effect of over 35% in size
Outline: as §1

[9] = qHTS RealTime-Glo MT Cell Viability Assay in HepG2 cells - 0 hour (AID 1224889); also: nearly all actives have a fitted effect of over 50% in size
Outline: as §3

[10] = A CellTox Green Cytotoxicity Assay to monitor cytotoxicity in HepG2 cells - 8 hour (AID 1224890); also: nearly all actives have a fitted effect of over 45% in size
Outline: as §2

Row | Structure (SMILES) | outcome [1] | Potency [2] | Potency [3] | outcome [4] | outcome [5] | Potency [6] | Potency [7] | outcome [8] | Potency [9] | outcome [10]
1 | Cc1ccccc1N=C(N)N=C(N)N | inactive | inactive | inactive | inactive | inactive | inactive | inactive | inactive | inactive | inactive
2 | CC(C(=O)O)c1cccc(Oc2ccccc2)c1 (stereo not drawn) | inactive | inactive | inactive | inactive | inactive | inactive | inactive | inactive | inactive | inactive
3 | CCCCCC(C)N (stereo not drawn) | inactive | inactive | inactive | inactive | inactive | inactive | inactive | inactive |  | inactive
4 | CN1CCC(=C2c3ccccc3CCc3cccnc32)CC1 | inactive | inactive | inactive | inactive | inactive | inactive | inactive | inactive |  | inactive
5 | CCOC(=O)c1cnc2c(cnn2CC)c1NN=C(C)C | inactive | inactive | inactive | inactive | inactive | inactive | inactive | inactive |  | inactive
6 | CN(C)[C@@H]1C(=O)C(C(=O)NCN2CCCC2)=C(O)[C@@]2(O)C(=O)C3=C(O)c4c(O)cccc4[C@@](C)(O)C3C[C@@H]12 (stereo partly drawn) | inactive | inactive | inactive | inactive | inactive | inactive | inactive | inactive | inactive | inactive
7 | CCC(C)(CN(C)C)OC(=O)c1ccccc1 (stereo not drawn) | inactive | inactive | inactive | inactive | inactive | inactive | inactive | inactive | inactive | inactive
8 | CC(=O)N[C@H]1[C@H]([C@H](O)[C@H](O)CO)OC(C(=O)O)=C[C@@H]1N=C(N)N | inactive | inactive | inactive | inactive | inactive | inactive | inactive | inactive |  | inactive
9 | O=C(O)c1cc(C(=O)O)cc(C(=O)O)c1 | inactive | inactive | inactive | inactive | inactive | inactive | inactive | inactive | inactive | inactive
10 | CC(=O)C1CCCCC1=O (stereo not drawn) | inactive | inactive | inactive | inactive | inactive | inactive | inactive | inactive | inactive | inactive
11 | CCCCc1nc(Cl)c(CO)n1Cc1ccc(-c2ccccc2-c2nn[nH]n2)cc1 | inactive | inactive | inactive | inactive | inactive | inactive | inactive | inactive |  | inactive
12 | O=Cc1cccc(Br)c1 | inactive | inactive | inactive | inactive | inactive | inactive | inactive | inactive | inactive | inactive
13 | CCCCCCCCCCCCCCCCCCO | inactive | inactive | inactive | inactive | inactive | inactive | inactive | inactive | inactive | inactive
14 | O=C(O)Cc1csc(-c2ccc(Cl)cc2)n1 | inactive | inactive | inactive | inactive | inactive | inactive | inactive | inactive | inactive | inactive
15 | Cc1ccc(C(=O)c2ccccc2)cc1 | inactive | inactive | inactive | inactive | inactive | inactive | inactive | inactive | inactive | inactive
16 | Nc1c2c(nc3c1CCC3)CCCC2 | inactive | inactive | inactive | inactive | inactive | inactive | inactive | inactive |  | inactive
17 | Nc1ccccn1 | inactive | inactive | inactive | inactive | inactive | inactive | inactive | inactive | inactive | inactive
18 | CC/C=C\CCOC(C)OCC (stereo not drawn) | inactive | inactive | inactive | inactive | inactive | inactive | inactive | inactive | inactive | inactive
19 | C[C@H]1C[C@H]2[C@@H]3CCC4=CC(=O)C=C[C@]4(C)[C@H]3C(=O)C[C@]2(C)[C@@]1(O)C(=O)CO | inactive | inactive | inactive | inactive | inactive | inactive | inactive | inactive | inactive | inactive
20 | CC1=CC(=O)[C@H]2C[C@@H]1C2(C)C | inactive | inactive | inactive | inactive | inactive | inactive | inactive | inactive | inactive | inactive
21 | CN(C)CCN(C)CCN(C)C | inactive | inactive | inactive | inactive | inactive | inactive | inactive | inactive | inactive | inactive
22 | Cc1ccc(C(=O)Nc2ccc(S(=O)(=O)O)c3cc(S(=O)(=O)O)cc(S(=O)(=O)O)c23)cc1NC(=O)c1cccc(NC(=O)Nc2cccc(C(=O)Nc3cc(C(=O)Nc4ccc(S(=O)(=O)O)c5cc(S(=O)(=O)O)cc(S(=O)(=O)O)c45)ccc3C)c2)c1 | inactive | 23.9 µM (active) | inactive | inactive | inactive | inactive | inactive | inactive |  | inactive
